The results in this text go back to PubChem BioAssay (NCATS).

Results filed as inconclusive are left out. A call without a number means that no potency is given here. Activity calls are given as the source filed them. The call rests on the fitted dose curve.
Potency means the concentration at half of the fitted maximal effect.

This test can be described thus: S16 Schwann cell PMP22 intronic element beta-lactamase assay (AID 624044). Further: nearly all actives have a fitted effect of over 15% in size. The following applies: S16 rat Schwann cells, PMP22 element beta-lactamase FRET, 24 h; series mostly up to 38.3 µM. From the text:
Description: Charcot-Marie-Tooth-Association [CMTA] National Center for Advancing Translational Sciences [NCATS] Charcot-Marie-Tooth (CMT) disease was first characterized by Jean-Martin Charcot and Pierre Marie in France and, independently, by Howard Henry Tooth in England in 1886. CMT is one of the most common inherited neurological diseases, affecting approximately 1 in 2,500 Americans. […] The most prevalent type of CMT is known as CMT1A and caused by a duplication of the PMP22 gene which leads to over-expression of this protein. PMP22 is a glycosylated intrinsic membrane protein accounting for 2-5% of the myelin protein content, and its over-expression results in demyelination and subsequently axonal loss. A pair of cellular transcription-based assays was developed in the S16 rat Schwann cell lines (Hai, M., et al., 2002) stably transfected with orthogonal reporters - firefly luciferase (Fluc) and beta-lactamase (beta-Lac) - whose expression is driven by an intronic regulatory element of the PMP22 gene (Jones, E.A., et al., 2011) to recapitulate endogenous expression of PMP22. The current assay employs Blac as a reporter of PMP22 expression. A comprehensive library of approved drugs, the NCGC Pharmaceutical Collection (Huang, R., et al., 2011), was screened in the cross-validating platform of the orthogonal reporter assays to identify drug modulators inhibitory towards PMP22 expression. A set of counter-screens was devised to address non-specific activity of the library. An ATP-dependent CellTiter-Glo assay (developed by Promega Corp) was utilized to control cell viability. In addition, biochemical Fluc enzyme assay was performed to assess direct inhibition of the Fluc enzymatic activity. References Hai, M., Muja, N., DeVries, G.H., Quarles, R.H. and Patel, P.I. Comparative analysis of Schwann cell lines as model systems for myelin gene transcription studies. J Neurosci Res, 2002. 69(4): pp 497-508 Huang, R., Southall, N., Wang, Y., Yasgar A., Shinn P., Jadhav, A. , Nguyen, D.-T. and Austin, C.P., The NCGC pharmaceutical collection: a comprehensive resource of clinically approved drugs enabling repurposing and chemical genomics. Sci Transl Med, 2011. 3(80): p. 80ps16.
S16 Schwann cell PMP22 intronic element beta-lactamase assay The beta-Lac-expressing S16 cells were seeded in black clear-bottom 1536 well plates at between 500-750 cells/6uL in DMEM medium containing 10% FBS, w/o phenol red. After overnight incubation at 37 degree Celsius/5% C02, 23 nL of compounds or DMSO were delivered to each well using a pin tool, followed by 24h-incubation at 37 degree Celsius/5% C02. Then one microl of LiveBLAzer FRET B/G detection mix (Invitrogen) was added to each well. An EnVision plate reader (PerkinElmer) was used to detect the dual beta-Lac output composed of fluorescence at 460nm for beta-Lac expression and FRET at 535nm for cell viability. The % signal at 535 nm was scaled to a full range of DMSO and zero and then normalized using the maximum response observed in the screen as 100% activity. The % signal at 460nm was normalized to the average readings of potassium clavulanate (a positive control) - treated cells relative to DMSO-treated cells (0% Activity). The concentration-effect curves were then classified based on curve quality (r2), response magnitude and degree of measured activity.
Turning to `COc1ccc2c3c1O[C@H]1C(=O)CC[C@H]4[C@@H](C2)N(C)CC[C@]314`, the Potency entry was “inactive”.
As to `CC(C)(O)C1C2OC(=O)C1C1(O)CC3OC34C(=O)OC2C14C` (stereo not given), the Potency entry is “inactive”.
Under `c1ccc2sc(SNC3CCCCC3)nc2c1` stands “inactive”.
Then `C[N+]1(C)CCCCC1COC(=O)C(O)(c1ccccc1)c1ccccc1` (stereo not given), with “inactive”; and `CCCC(C)(COC(N)=O)COC(=O)NC1CC1` (stereo not given), with “inactive”.
Then `[O]=[Cd]`, with “inactive”.
`O=[N+]([O-])c1ccccc1`: the Potency entry was “inactive”.
Take `O=C1C2CC=CCC2C(=O)N1SC(Cl)(Cl)Cl` (stereo not given): the Potency was 22.4 µM (active).
Under `CCCCCCCCCC(=O)O[C@H]1CC[C@H]2[C@@H]3CCC4=CC(=O)CC[C@]4(C)[C@H]3CC[C@]12C` stands “inactive”.
Under `C=CCN(C1=NCCN1)c1c(Cl)cccc1Cl` stands “inactive”.
Take `O=CC=O`: the Potency result was “inactive”.
Turning to `CN1[C@@H]2CC[C@H]1CC(OC1c3ccccc3CCc3ccccc31)C2` (stereo not given in full), the Potency result is “inactive”.
On to `O=C(CS(=O)C(c1ccccc1)c1ccccc1)NO` (stereo not given), for which the Potency result is “inactive”.
As for `c1csc(C2(N3CCCCC3)CCCCC2)c1`, the Potency result is “inactive”.
Then `[N-]=[N+]=CC(=O)OCC(N)C(=O)O` (stereo not given), with “inactive”.
Under `N#CN` stands “inactive”; under `CN1c2ccccc2C(NCCCCCCC(=O)O)c2ccc(Cl)cc2S1(=O)=O` (stereo not given), “inactive”.
As to `COC1=CC=C2[C@H]3Cc4ccc(OC)c5c4[C@@]2(CCN3C)[C@H]1O5`, the Potency entry is “inactive”.
In the case of `CNC(=O)Oc1ccccc1C(=O)Nc1ccccc1`, the Potency result is “inactive”.
With `Clc1ccc(C2(Cn3cncn3)OCCO2)c(Cl)c1`, the Potency result is “inactive”.
Then `C=CCN=C=S`, with “inactive”; and `[Cl-].[Cl-].[Hg+2]`, with 3.16 µM (active).
Under `F/C(COc1ccc2c(c1)[nH]c1ccccc12)=C1/CN2CCC1CC2` stands “inactive”; under `O=C1CN(O)C(c2ccccc2)=c2cc(Cl)ccc2=N1`, “inactive”; under `CC(C)CCON=O`, “inactive”.
Then `Oc1cc(Cl)c(Cl)cc1Cl`, with “inactive”; and `CCC(=O)O[C@@](Cc1ccccc1)(c1ccccc1)[C@@H](C)CN(C)C`, with “inactive”.
Turning to `Oc1cccc[c]1[Hg][Cl]`, the Potency is 4.46 µM (active).
Take `O=C1CC[C@@]2(O)C3Cc4ccc(O)c5c4C2(CCN3CC2CC2)[C@H]1O5` (stereo not given in full): the Potency entry was “inactive”.
Under `CC1CCC(C(C)C)C(OC(=O)c2ccccc2N)C1` (stereo not given) stands “inactive”; under `CCC1(c2ccccc2)C(=O)NC(=O)N(C(=O)c2ccccc2)C1=O` (stereo not given), “inactive”.
Under `CNC1(c2ccccc2Cl)CCCCC1=O` (stereo not given) stands “inactive”; under `N#CC1(N2CCCCC2)CCCCC1`, “inactive”.
Then `CC12NC(Cc3ccccc31)c1ccccc12` (stereo not given), with “inactive”; and `c1ccc(C2(N3CCCC3)CCCCC2)cc1`, with “inactive”; and `CCC1(CC)C(=O)NC(=O)N(C)C1=O`, with “inactive”.
As for `O[C@H]1[C@H]2[C@H](O)CCCN2C[C@H]1O`, the Potency entry is “inactive”.
Take `Clc1ccc(Cl)cc1`: the Potency entry is “inactive”.
Then `O=C(OCCN1CCCCC1)C(O)(c1ccccc1)c1ccccc1`, with “inactive”.
With `CCC1(c2ccccc2)C(=O)NC(=O)NC1=O`, the Potency entry is “inactive”.
